In PMC7862700, “An all-to-all approach to the identification of sequence-specific readers for epigenetic DNA modifications on cytosine”:

How the values were obtained:
Assay in all cases: DAPPL (digital affinity profiling via proximity ligation, sequencing); 10 mM Tris-HCl pH 7.5, 50 mM NaCl, 1 mM DTT, 4% glycerol, room temperature, 30 min; GST-TFs on glutathione beads, 16-mer random dsDNA library, 0.1% formaldehyde crosslink after washing; high values mean tight binding
FLI1 = target: T1, FLI1 (Homo sapiens, UniProt Q01543 1-452); conditions: protein: recombinant; tags: N-terminal GST; dsDNA, one strand shown
T1 sequence: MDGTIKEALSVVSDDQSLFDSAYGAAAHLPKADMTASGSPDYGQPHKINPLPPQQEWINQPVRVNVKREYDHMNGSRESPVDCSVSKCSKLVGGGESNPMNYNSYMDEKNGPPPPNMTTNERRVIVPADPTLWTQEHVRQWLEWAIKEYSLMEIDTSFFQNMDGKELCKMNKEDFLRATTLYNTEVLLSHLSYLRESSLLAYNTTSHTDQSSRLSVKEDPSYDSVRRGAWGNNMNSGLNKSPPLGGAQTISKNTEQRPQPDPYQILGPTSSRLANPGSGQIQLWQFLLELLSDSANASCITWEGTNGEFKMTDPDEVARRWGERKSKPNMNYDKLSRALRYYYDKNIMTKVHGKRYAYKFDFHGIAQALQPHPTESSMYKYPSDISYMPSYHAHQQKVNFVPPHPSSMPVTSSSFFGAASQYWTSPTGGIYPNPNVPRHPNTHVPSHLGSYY
In short: (§1)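 After expression in yeast as GST fusions, human transcription factors were bound to glutathione beads, DNA-barcoded and mixed with a tag-only sample. The pools were incubated with 200 nmole of a 16-mer random double-stranded DNA library in Tris/NaCl/DTT/glycerol buffer (30 min, room temperature), washed and crosslinked with 0.1% formaldehyde. Proximity ligation with BsaI/T4 ligase ran for 1 h at 37 °C, before PCR amplification and sequencing on an Illumina NextSeq500. Binding signal is a hexamer's read frequency for a factor divided by its frequency for the tag-only sample.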

ELK1 = target: T2, ELK1 (Homo sapiens, UniProt P19419 1-428); conditions: protein: recombinant; tags: N-terminal GST; dsDNA, one strand shown
T2 sequence: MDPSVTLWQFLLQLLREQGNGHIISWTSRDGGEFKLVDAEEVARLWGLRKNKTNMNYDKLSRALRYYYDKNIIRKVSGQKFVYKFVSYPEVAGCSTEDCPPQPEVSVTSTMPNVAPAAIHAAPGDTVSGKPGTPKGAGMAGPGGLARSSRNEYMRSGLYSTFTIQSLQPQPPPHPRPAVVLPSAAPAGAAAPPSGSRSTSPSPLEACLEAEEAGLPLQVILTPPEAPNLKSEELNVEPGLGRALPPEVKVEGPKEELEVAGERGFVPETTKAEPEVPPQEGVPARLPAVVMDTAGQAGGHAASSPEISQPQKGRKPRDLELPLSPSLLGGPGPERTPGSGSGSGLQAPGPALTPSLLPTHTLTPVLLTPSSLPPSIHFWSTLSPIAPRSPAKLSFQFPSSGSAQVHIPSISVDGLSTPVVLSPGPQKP
In short: as §1

GABPA = target: T3, GABPA (Homo sapiens, UniProt Q06546 1-454); conditions: protein: recombinant; tags: N-terminal GST; dsDNA, one strand shown
T3 sequence: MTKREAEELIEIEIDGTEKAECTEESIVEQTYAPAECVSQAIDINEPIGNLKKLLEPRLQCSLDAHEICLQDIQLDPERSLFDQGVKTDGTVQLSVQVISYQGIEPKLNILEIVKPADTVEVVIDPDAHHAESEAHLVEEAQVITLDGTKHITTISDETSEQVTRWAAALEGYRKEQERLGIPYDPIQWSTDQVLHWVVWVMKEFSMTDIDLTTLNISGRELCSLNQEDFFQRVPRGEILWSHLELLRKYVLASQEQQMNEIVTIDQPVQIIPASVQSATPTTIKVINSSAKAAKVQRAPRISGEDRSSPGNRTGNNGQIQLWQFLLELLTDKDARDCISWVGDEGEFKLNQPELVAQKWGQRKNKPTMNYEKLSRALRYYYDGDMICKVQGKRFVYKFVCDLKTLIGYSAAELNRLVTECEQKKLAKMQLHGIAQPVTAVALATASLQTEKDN
In short: as §1

ERG = target: T4, ERG (Homo sapiens, UniProt P11308 1-479); conditions: protein: recombinant; tags: N-terminal GST; dsDNA, one strand shown
T4 sequence: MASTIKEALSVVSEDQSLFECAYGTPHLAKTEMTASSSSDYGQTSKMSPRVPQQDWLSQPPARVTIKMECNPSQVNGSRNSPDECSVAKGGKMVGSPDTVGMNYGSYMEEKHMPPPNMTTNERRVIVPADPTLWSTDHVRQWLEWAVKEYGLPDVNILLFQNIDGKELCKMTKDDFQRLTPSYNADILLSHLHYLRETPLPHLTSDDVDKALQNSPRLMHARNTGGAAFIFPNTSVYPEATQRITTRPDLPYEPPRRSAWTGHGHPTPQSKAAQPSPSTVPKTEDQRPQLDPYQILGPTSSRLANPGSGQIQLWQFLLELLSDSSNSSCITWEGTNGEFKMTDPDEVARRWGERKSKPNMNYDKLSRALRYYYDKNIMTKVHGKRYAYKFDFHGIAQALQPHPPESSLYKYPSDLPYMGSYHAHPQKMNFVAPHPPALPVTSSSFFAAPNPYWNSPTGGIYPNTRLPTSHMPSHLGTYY
In short: as §1

ELF1 = ELF1 (Homo sapiens, UniProt P32519 1-619); conditions: protein: recombinant; tags: N-terminal GST; dsDNA, one strand shown
In short: as §1

EHF = target: T5, EHF (Homo sapiens, UniProt Q9NZC4 1-300); conditions: protein: recombinant; tags: N-terminal GST; dsDNA, one strand shown
T5 sequence: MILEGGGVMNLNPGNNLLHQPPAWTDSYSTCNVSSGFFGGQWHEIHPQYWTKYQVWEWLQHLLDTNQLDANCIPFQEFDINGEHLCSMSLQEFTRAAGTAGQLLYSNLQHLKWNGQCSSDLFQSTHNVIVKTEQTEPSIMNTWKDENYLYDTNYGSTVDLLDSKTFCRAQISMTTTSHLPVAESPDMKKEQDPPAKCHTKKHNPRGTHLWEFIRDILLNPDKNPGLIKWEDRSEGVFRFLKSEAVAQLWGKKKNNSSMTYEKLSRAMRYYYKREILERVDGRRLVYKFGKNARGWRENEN
In short: as §1

SPI1 = SPI1 (Homo sapiens, UniProt P17947 1-270); conditions: protein: recombinant; tags: N-terminal GST; dsDNA, one strand shown
In short: as §1

SPIB = SPIB (Homo sapiens, UniProt Q01892 1-262); conditions: protein: recombinant; tags: N-terminal GST; dsDNA, one strand shown
In short: as §1

ELK3 = target: T6, ELK3 (Homo sapiens, UniProt P41970 1-407); conditions: protein: recombinant; tags: N-terminal GST; dsDNA, one strand shown
T6 sequence: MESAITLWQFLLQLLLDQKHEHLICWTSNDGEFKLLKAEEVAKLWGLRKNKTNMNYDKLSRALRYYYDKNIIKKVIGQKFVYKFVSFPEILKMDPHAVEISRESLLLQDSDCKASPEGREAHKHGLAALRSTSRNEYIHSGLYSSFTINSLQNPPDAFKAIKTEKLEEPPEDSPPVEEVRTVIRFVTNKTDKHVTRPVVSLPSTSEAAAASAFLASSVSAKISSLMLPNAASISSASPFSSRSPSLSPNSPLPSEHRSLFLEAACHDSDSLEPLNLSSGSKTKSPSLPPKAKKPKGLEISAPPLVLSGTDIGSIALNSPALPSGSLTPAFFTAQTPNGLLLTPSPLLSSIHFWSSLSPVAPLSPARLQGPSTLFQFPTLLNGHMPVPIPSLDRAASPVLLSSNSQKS
In short: as §1

FEV = target: T7, FEV (Homo sapiens, UniProt Q99581 1-238); conditions: protein: recombinant; tags: N-terminal GST; dsDNA, one strand shown
T7 sequence: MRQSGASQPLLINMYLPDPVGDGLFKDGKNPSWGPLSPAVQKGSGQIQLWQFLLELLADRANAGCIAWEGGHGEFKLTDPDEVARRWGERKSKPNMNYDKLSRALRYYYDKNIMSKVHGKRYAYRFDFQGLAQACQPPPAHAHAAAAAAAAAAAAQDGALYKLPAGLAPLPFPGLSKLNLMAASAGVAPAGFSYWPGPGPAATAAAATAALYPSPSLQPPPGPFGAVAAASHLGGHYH
In short: as §1

ETV5 = ETV5 (Homo sapiens, UniProt P41161 1-510); conditions: protein: recombinant; tags: N-terminal GST; dsDNA, one strand shown
In short: as §1

HSF1 = HSF1 (Homo sapiens, UniProt Q00613 1-529); conditions: protein: recombinant; tags: N-terminal GST; chain copies: 3; dsDNA, one strand shown
In short: as §1

SPIC = target: T8, SPIC (Homo sapiens, UniProt Q8N5J4 1-248); conditions: protein: recombinant; tags: N-terminal GST; dsDNA, one strand shown
T8 sequence: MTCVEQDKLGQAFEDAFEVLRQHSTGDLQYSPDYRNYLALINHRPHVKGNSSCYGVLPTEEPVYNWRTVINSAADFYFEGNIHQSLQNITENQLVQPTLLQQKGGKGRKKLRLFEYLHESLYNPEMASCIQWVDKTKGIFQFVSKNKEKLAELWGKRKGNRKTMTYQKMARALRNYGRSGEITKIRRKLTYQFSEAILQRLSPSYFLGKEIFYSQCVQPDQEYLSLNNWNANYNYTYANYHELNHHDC
In short: as §1

ELF4 = ELF4 (Homo sapiens, UniProt Q99607 1-663); conditions: protein: recombinant; tags: N-terminal GST; dsDNA, one strand shown
In short: as §1

ELK4 = target: T9, ELK4 (Homo sapiens, UniProt P28324-2 1-405); conditions: protein: recombinant; tags: N-terminal GST; dsDNA, one strand shown
T9 sequence: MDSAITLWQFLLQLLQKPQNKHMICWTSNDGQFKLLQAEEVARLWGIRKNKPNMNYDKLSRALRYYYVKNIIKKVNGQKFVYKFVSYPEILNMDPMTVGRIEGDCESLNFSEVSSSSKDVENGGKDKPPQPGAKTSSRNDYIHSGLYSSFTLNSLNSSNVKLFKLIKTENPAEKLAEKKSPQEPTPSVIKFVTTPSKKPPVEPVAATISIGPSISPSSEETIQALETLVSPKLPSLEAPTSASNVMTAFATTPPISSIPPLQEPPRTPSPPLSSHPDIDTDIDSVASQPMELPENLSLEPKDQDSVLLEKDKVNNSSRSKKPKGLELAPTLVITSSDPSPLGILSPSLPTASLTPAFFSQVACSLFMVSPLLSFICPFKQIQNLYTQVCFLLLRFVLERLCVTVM
In short: as §1

ETV2 = target: T10, ETV2 (Homo sapiens, UniProt O00321 1-342); conditions: protein: recombinant; tags: N-terminal GST; dsDNA, one strand shown
T10 sequence: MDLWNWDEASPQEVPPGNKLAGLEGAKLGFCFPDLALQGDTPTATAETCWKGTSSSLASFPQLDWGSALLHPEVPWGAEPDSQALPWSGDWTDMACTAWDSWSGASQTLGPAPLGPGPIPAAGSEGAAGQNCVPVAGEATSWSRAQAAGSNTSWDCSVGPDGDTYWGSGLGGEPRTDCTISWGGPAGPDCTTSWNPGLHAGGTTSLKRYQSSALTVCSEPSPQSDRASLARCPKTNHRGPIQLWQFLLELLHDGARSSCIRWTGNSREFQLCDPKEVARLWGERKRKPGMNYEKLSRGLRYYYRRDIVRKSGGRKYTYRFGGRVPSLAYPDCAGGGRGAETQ
In short: as §1

ELF3 = target: T11, ELF3 (Homo sapiens, UniProt P78545 1-371); conditions: protein: recombinant; tags: N-terminal GST; dsDNA, one strand shown
T11 sequence: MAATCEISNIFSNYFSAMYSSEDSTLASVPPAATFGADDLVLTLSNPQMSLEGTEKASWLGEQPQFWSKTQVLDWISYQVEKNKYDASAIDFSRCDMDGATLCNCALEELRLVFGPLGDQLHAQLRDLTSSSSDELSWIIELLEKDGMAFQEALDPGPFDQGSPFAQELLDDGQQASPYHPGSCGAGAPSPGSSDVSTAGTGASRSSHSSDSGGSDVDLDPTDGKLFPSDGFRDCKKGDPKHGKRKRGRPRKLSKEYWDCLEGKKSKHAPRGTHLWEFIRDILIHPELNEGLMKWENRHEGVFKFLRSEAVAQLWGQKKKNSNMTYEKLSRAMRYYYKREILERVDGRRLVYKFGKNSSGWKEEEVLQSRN
In short: as §1

CRX = CRX (Homo sapiens, UniProt O43186 1-299); conditions: protein: recombinant; tags: N-terminal GST; dsDNA, one strand shown
In short: as §1

ETV1 = ETV1 (Homo sapiens, UniProt P50549 1-477); conditions: protein: recombinant; tags: N-terminal GST; dsDNA, one strand shown
In short: as §1

ETV5, sequence (P41161 whole entry): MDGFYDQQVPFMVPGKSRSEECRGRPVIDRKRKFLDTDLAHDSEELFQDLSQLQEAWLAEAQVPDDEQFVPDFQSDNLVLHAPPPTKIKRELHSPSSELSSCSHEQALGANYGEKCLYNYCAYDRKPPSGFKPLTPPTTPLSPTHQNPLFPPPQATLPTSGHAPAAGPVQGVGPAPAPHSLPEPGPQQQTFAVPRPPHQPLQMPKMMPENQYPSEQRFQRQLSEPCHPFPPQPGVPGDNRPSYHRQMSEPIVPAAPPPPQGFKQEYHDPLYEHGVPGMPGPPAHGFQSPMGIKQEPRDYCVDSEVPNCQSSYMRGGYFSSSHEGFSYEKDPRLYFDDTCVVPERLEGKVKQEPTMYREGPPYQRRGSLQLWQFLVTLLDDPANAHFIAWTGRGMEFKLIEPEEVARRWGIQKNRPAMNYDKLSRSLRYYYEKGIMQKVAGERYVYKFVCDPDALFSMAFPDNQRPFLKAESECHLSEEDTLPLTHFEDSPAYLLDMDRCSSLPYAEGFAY
CRX, sequence (O43186 whole entry): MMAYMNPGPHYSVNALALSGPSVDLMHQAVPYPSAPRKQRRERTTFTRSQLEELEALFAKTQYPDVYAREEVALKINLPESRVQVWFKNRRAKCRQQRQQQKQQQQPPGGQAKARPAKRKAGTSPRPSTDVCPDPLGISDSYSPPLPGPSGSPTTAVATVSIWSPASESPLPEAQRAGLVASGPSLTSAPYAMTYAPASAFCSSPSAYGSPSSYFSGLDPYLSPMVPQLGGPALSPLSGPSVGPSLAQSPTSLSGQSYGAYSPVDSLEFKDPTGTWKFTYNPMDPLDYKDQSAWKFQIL
HSF1, sequence (Q00613 whole entry): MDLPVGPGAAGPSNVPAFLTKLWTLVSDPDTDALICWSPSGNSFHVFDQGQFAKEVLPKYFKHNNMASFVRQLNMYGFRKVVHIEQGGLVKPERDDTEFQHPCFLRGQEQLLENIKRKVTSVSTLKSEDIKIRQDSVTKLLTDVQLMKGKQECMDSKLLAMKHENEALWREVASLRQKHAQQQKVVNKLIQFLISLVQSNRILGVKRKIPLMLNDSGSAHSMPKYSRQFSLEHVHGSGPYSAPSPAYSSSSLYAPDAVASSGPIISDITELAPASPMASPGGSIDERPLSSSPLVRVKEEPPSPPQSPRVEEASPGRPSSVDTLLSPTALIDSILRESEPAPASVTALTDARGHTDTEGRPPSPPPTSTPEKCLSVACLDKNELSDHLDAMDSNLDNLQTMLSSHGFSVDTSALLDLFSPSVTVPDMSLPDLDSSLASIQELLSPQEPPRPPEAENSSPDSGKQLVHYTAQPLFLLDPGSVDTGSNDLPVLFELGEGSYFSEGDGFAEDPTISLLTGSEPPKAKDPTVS
ETV1, sequence (P50549 whole entry): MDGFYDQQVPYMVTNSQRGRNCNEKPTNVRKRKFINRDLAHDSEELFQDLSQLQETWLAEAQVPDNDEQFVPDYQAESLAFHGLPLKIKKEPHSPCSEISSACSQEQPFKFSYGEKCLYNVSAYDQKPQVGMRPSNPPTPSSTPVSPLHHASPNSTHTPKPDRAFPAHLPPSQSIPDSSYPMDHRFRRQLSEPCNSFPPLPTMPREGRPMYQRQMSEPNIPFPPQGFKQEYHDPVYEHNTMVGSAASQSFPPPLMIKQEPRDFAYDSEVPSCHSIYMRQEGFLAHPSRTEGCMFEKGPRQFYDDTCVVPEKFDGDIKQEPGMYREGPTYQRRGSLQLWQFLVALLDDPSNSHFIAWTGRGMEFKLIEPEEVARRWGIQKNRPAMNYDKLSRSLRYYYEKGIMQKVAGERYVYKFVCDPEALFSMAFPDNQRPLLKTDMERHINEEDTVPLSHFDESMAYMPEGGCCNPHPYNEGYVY
SPIB, sequence (Q01892 whole entry): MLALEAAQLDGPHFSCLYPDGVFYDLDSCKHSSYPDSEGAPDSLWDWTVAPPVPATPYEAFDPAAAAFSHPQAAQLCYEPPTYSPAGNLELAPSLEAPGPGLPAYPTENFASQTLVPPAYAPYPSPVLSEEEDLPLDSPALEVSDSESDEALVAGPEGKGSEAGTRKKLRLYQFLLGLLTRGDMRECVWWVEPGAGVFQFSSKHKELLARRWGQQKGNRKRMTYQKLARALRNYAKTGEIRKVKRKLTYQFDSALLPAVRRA
ELF4, sequence (Q99607 whole entry): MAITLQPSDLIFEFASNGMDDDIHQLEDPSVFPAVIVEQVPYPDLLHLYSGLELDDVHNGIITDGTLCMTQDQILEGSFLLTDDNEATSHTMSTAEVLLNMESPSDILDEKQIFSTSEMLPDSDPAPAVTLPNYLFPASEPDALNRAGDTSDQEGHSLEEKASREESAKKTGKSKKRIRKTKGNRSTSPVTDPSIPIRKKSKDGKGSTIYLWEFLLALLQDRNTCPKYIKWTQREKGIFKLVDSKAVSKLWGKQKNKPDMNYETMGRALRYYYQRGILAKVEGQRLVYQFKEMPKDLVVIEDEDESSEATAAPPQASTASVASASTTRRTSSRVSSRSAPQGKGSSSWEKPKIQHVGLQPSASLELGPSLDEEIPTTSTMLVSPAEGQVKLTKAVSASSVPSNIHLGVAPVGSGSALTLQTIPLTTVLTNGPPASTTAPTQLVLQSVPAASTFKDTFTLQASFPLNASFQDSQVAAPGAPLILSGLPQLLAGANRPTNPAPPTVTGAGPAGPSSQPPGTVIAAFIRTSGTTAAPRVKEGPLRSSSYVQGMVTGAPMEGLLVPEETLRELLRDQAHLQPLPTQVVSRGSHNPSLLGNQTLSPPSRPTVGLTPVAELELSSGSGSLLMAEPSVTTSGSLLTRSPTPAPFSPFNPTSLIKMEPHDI
ELF1, sequence (P32519 whole entry): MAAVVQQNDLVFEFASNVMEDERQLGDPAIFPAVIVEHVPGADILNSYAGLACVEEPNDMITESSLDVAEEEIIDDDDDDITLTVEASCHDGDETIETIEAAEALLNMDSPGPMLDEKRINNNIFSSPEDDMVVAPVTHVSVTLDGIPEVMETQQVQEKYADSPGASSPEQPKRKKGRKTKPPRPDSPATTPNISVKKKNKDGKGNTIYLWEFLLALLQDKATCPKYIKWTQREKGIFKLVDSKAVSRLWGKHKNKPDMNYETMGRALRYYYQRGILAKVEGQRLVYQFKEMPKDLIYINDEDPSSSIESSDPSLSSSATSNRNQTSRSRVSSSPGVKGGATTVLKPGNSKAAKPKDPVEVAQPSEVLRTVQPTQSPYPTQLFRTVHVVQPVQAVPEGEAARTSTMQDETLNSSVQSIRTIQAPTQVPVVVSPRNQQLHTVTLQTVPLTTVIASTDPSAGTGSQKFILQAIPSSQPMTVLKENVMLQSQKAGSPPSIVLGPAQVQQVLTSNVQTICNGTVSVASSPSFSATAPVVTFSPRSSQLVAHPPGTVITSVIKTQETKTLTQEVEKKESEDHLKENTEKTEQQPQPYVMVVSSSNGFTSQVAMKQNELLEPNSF

With CGATTG as the sequence, how does the binding signal (FLI1) read?
The binding signal was 1.22 fold enrichment (6-mer frequency, TF over GST control).

What about the binding signal (ELK1) of the same sequence?
Its binding signal is 1.29 fold enrichment (6-mer frequency, TF over GST control).

What about the binding signal (GABPA) of the same sequence?
The binding signal was 1.24 fold enrichment (6-mer frequency, TF over GST control).

And the binding signal (ERG)?
The binding signal was 1.26 fold enrichment (6-mer frequency, TF over GST control).

And the binding signal (ELF1)?
The binding signal was 1.24 fold enrichment (6-mer frequency, TF over GST control).

What about the binding signal (EHF) of the same sequence?
Its binding signal is 1.1 fold enrichment (6-mer frequency, TF over GST control).

What about the binding signal (SPI1) of the same sequence?
The binding signal was 1.22 fold enrichment (6-mer frequency, TF over GST control).

What about the binding signal (SPIB) of the same sequence?
Its binding signal is 1.19 fold enrichment (6-mer frequency, TF over GST control).

And the binding signal (ELK3)?
Its binding signal is 1.24 fold enrichment (6-mer frequency, TF over GST control).

And the binding signal (FEV)?
The binding signal was 1.12 fold enrichment (6-mer frequency, TF over GST control).

And the binding signal (ETV5)?
The binding signal was 1.18 fold enrichment (6-mer frequency, TF over GST control).

And the binding signal (HSF1)?
Its binding signal is 1.21 fold enrichment (6-mer frequency, TF over GST control).

And the binding signal (SPIC)?
The binding signal was 1.08 fold enrichment (6-mer frequency, TF over GST control).

What about the binding signal (ELF4) of the same sequence?
The binding signal was 1.28 fold enrichment (6-mer frequency, TF over GST control).

What about the binding signal (ELK4) of the same sequence?
Its binding signal is 1.34 fold enrichment (6-mer frequency, TF over GST control).

And the binding signal (ETV2)?
Its binding signal is 1.08 fold enrichment (6-mer frequency, TF over GST control).

What about the binding signal (ELF3) of the same sequence?
The binding signal was 1.14 fold enrichment (6-mer frequency, TF over GST control).

What about the binding signal (CRX) of the same sequence?
Its binding signal is 1.16 fold enrichment (6-mer frequency, TF over GST control).

And the binding signal (ETV1)?
The binding signal was 1.16 fold enrichment (6-mer frequency, TF over GST control).
